Rows were chosen to be rich in hits. Some 1.5% of all compounds tested hit in one or more screens of this group.
RAD54 inh = blocks human RAD54 Holliday junction branch migration | Q92698 | 360,000 tested, 0.14% active | FAM/BHQ fluorescence | AID 602329 | inhibition, % at 10.4 µM;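 active = mean normalized replicate activity at least 40 and at least half of replicates scoring 40 or more; inconclusive = only one of the two criteria met; inactive = mean below 40 and under half of replicates reaching 40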;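 also: 0% = median of neutral control wells and 100% = median of positive control wells; inhibitors cause a drop in the FAM fluorescence signal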
miR-122 sensor = blocks miR-122 activity in Huh7 sensor cells; Huh7 miR-122 Renilla luciferase sensor, 48 h; neutral wells = 0, positive control = 100; activation (reporter increase), % at 12.5 µM; 340,000 tested, 0.3% active;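 active = mean replicate activation score at least 90 and every replicate individually at or above 90; inconclusive = only one of the two criteria met; inactive = neither criterion met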;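 also: higher luciferase means less miR-122 activity so hits act as miR-122 inhibitors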
DNA FID counter = displaces DNA intercalator in HCV helicase counter-screen. inhibition, % at 7.9 µM. AID 1845. DNA fluorescent intercalator displacement, fluorescence. 290,000 tested, 0.17% active; in the data active = inhibition above about 37%;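 also: 0% = vehicle and 100% = reference compound; higher means more ethidium bromide displaced from hairpin DNA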
NRP1-CendR mod = alters CendR peptide binding to human NRP-1 | O14786 | FAM-RPARPAR peptide binding to NRP-1, fluorescence polarization | inhibition, % at 25 µM | 360,000 tested, 0.85% active | AID 602438;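 active = inhibition or corrected inhibition above about 18%, plus a signal ratio from 0.5 to 1.5, limit read from the data, passing the limit was not always enough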
Glyco luc inh = N-linked glycosylation inhibition; D54 ERlucT glycosylation luciferase reporter, 24 h; percent of 100 nM tunicamycin response; reporter increase, % at 12.5 µM; 360,000 tested, 0.23% active;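 active = mean luciferase reporter signal, scaled so untreated is 0 and the glycosylation-blocking control 100, at or above a set limit in every replicate; inconclusive = mean reaches the limit but not every replicate does; inactive = mean below the limit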;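 also: luciferase carries N-glycosylation sites so blocking glycosylation raises the light; 0% = median of neutral control wells and 100% = median of 100 nM tunicamycin wells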
RAD52 anneal inh = inhibitors of human RAD52 DNA annealing | 360,000 tested, 0.46% active | recombinant RAD52 DNA annealing, FRET fluorescence | inhibition, % at 18.7 µM;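 active = every replicate showing at least 50% inhibition; inconclusive = mean inhibition at least 50% but not in every replicate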
DNA binding = binds DNA, flagging false Rad54 inhibitor hits. shares compounds with RAD54 inh. Acridine orange-DNA displacement, fluorescence polarization, 20 min. AC50, µM (doses to about 35 µM), for inactives: at the highest dose activity change, negative = DNA binding. 460 tested, 8% active. AID 651673;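 active = signal drop giving an AC50 within twice the top valid tested concentration of each sample, actives reach about 35 µM in these data; inactive = activity opposite to expected, plus the rest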;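 also: polarization loss reports compound binding to salmon sperm DNA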
* = called active by the depositor; i = inactive; ? = inconclusive; / = no result shown; [ ] = another dose, or the depositor's remark.

SMILES	RAD54 inh	miR-122 sensor	DNA FID counter	NRP1-CendR mod	Glyco luc inh	RAD52 anneal inh	DNA binding
O=c1c2ccccc2oc2cc(NCCCN3CCOCC3)ccc12	66*	-2	6	24	-5	29	-16%
O=C(O)c1cnn2c(C(F)(F)F)cc(-c3ccco3)nc12	-33	3	0	1	2	-21	/
CO[C@@H]1CN(C)C(=O)c2ccc(NC(=O)c3ccccn3)cc2OC[C@@H](C)N(CCC(F)(F)F)C[C@H]1C	0	/	/	/	/	-7	/
C[C@H](CO)N1C[C@H](C)[C@H](CN(C)CC2CC2)Oc2c(NS(=O)(=O)c3ccccc3)cccc2C1=O	6	6[16.7 µM]	/	/	/	13	/
CCN(CC)CCCNC(=O)C1CCN(c2ncnc3c2sc2cccc(F)c23)CC1	53*	14	20	-6	3	42	-1%
COc1cccc(-c2ccc3c(c2)[C@H]2[C@H](CCN2C(=O)Nc2ccccc2OC)[C@@H](CO)N3C)c1	11	-6[16.7 µM]	/	/	/	27	/
CCOCCCn1c(=N)c(C(=O)NCCN2CCOCC2)cc2c(=O)n3cccc(C)c3nc21	69*	-22	20	-14	-2	/	-15%
CCN(CC)CCN(C(=O)c1ccc2ncsc2c1)c1nc2cc3c(cc2s1)OCO3	?	-1	13	-7	-1	9	-5%
C=CCc1ccccc1OCC(O)CN1CCN(CCN2C(=O)c3cccc4cccc(c34)C2=O)CC1 (configuration not stated)	99*	-46	14	11	23	24	0%
Cc1ccc2nc(C)c3c(c2c1)N(c1ccc(F)cc1)CC3	?	-4	4	1	5	41	-14%
CCN(CC)S(=O)(=O)c1ccc(Cl)c(C(=O)Nc2nnc(C)s2)c1	?	-6	-7	-11	0	/	-8%
COc1ccc(N/C(N)=N/c2nc(C)cc(C)n2)cc1	6	-4	/	15	6	-3	/
CO[C@@H]1CN(C)C(=O)c2cc(NC(=O)Nc3ccc(Cl)cc3)ccc2OC[C@H](C)N(C(=O)Nc2c(C)noc2C)C[C@@H]1C	5	-19[16.7 µM]	/	/	/	/	/
O=C(Nc1ccc(NC(=O)c2ccc(Cl)cc2Cl)cc1)c1ccc2c(c1)OCO2	-1	/	0	6	-2	2	/
COc1ccc(C(=O)O/N=C/c2c(C(F)(F)F)nn(C)c2SCc2ccccc2Cl)cc1	-2	-6	1	-2	53*	/	/
CO[C@@H](CN(C)C(=O)c1ccc2c(c1)OCO2)[C@@H](C)CN([C@@H](C)CO)S(=O)(=O)c1ccc(F)cc1	4	/	/	/	/	2	/
CCOC(=O)c1cnc2c(C(F)(F)F)cccc2c1NCCCN1CCOCC1	11	3	0	-4	1	-9	/
CCn1cc(C(=O)NCCN(C)C)c(=O)c2cc(F)c(N3CCN(C)CC3)cc21	59*	/	56*	2	5	-28	-13%
CN1CCN(c2ncnc3c2[nH]c2ccc(F)cc23)CC1	76*	-6	25	15	0	/	-3%
COc1ccc(C(C)C)cc1-c1cc(C(=O)NCc2cccc(C(F)(F)F)c2)[nH]n1	-1	-9	/	21*	-2	-9	/
CCCNC(=O)[C@@H]1[C@@H](CO)[C@@H]2Cn3c(ccc(C4=CCCCC4)c3=O)[C@H]1N2C(=O)CC	/	-4[16.7 µM]	/	/	/	/	/
CN(C)CCN(C(=O)c1ccc2c(c1)OCCO2)c1nc2c(Cl)cccc2s1	51*	4	5	11	3	27	-5%
COc1cccc(NC(=O)CN(C)C(=O)C23CC4CC(CC(Cl)(C4)C2)C3)c1	-1	-4	/	33*	0	-4	/
COc1ccc(N(C(=O)c2cccnc2)S(=O)(=O)c2ccc(F)cc2)cc1	-13	-1	-28	-10	-1	-12	/
CCNS(=O)(=O)c1ccc(CCC(N)=O)cc1	/	/	-2	5	4	-6	/
SMILES	RAD54 inh	miR-122 sensor	DNA FID counter	NRP1-CendR mod	Glyco luc inh	RAD52 anneal inh	DNA binding
Cc1ccc2nc3c(c(Nc4ccc5c(c4)OCCO5)c2c1)CCC3	61*	8	1	0	1	47	-3%
NS(=O)(=O)c1ccc(NC(=O)c2cccc3ccccc23)cc1	-4	5	-2	-15	0	-16	/
COc1ccc(Nc2ncnc3ccccc23)c(OC)c1	6	-3	-9	-5	-2	/	/
CC(=O)Nc1ccc2cc3ccc(NC(C)=O)cc3nc2c1	51*	-7	56*	18	36*	-101	4%
C[C@@H]1CN([C@@H](C)CO)C(=O)c2cc(NS(=O)(=O)c3cccs3)ccc2O[C@@H](C)CCCCO[C@H]1CN(C)Cc1ccc2c(c1)OCO2	13	-18[16.7 µM]	/	/	/	/	/
CCS(=O)(=O)N1CCC2(CC1)CN(C(=O)Nc1cccc(F)c1)[C@@H](CO)c1c2c2ccc(OC)cc2n1C	/	/	/	/	/	14	/
Cc1ccc(C(=O)CSc2cc(C)nc(SCC(=O)c3ccccc3)n2)cc1	-2	-2	-4	1	-2	/	/
O=C(Nc1nnc(COc2ccc(F)cc2)s1)c1ccco1	?	-2	-6	-5	-1	-20	-6%
CN1C(=O)c2cc(NS(=O)(=O)c3cccc(F)c3)ccc2OC[C@H]2O[C@@H](CC(=O)N3CCc4ccccc4C3)CC[C@H]21	0	-10[16.7 µM]	/	/	/	/	/
Cc1noc(C)c1NC(=O)N(C)C[C@H]1Oc2ccc(NS(=O)(=O)c3cn(C)cn3)cc2CC(=O)N([C@H](C)CO)C[C@H]1C	-3	14[16.7 µM]	/	/	/	15	/
COc1cc2nc(NCCCN3CCN(C)CC3)n3nc(-c4ccccc4)nc3c2cc1OC	102*	/	30	-1	5	/	4%
CCn1ncc(Br)c1C(=O)Nc1ccn(C23CC4CC(CC(C4)C2)C3)n1	-6	15	-5	-6	-3	/	/
O=C(c1ccccn1)N1CC2(C1)[C@@H](c1ccccc1)[C@@H](CO)N2C(=O)C1CCCC1	/	/	/	/	/	-9	/
CO[C@@H]1CN(C)C(=O)c2cc(NC(C)=O)ccc2OC[C@@H](C)N(Cc2cc(F)ccc2F)C[C@@H]1C	-3	2[16.7 µM]	/	/	/	4	/
CCNC(=O)C[C@@H]1CC[C@H](NS(=O)(=O)c2ccc(C)cc2)[C@H](CO)O1	2	/	/	/	/	-5	/
COC(=O)c1c(NC(=O)c2ccc([N+](=O)[O-])o2)sc2c1CCN(C(C)C)C2	68*	-7	26	-3	5	-12	9%
Cc1cccc(CN2C(=O)/C(=C\c3ccc(C(=O)NCCCN4CCN(C)CC4)cc3)Oc3ccccc32)c1	9	-2	30	1	-7	30	/
COCCNC(=O)[C@H]1[C@H](CO)[C@H]2Cn3c(ccc(C4=CCCCC4)c3=O)[C@@H]1N2C(=O)C1CC1	3	2[16.7 µM]	/	/	/	-20	/
COc1cc2nc(N(C)C)nc(N)c2cc1OC	94*	-5	35	-3	48*	/	i

Compound activity from PubChem BioAssay.
